Most compounds without a hit are left out; they make up all but 3.3% or so of the library.
MazEF act: MazEF (E. coli) toxin RNase activation | P0AE70 | activation, % at 20 µM | AID 504720 | FAM/BHQ RNA-DNA oligo cleavage fluorescence, 5 h | hit rate 0.32% among 350,000; in the data active means activation above about 50%
BoNT A protease: BoNT A light chain protease inhibition. multiplex microsphere protease substrate cleavage, flow cytometry. inhibition, % at 10 µM. hit rate 0.17% among 360,000. AID 588499; further: plate controls were buffer without enzyme for full effect and enzyme alone for no effect
Anthrax LF inh2: inhibitors of Bacillus anthracis lethal factor protease | P15917 | AID 588501 | hit rate 0.12% among 360,000 | multiplex microsphere protease cleavage assay, LF | inhibition, % at 10 µM; further: plate controls were buffer without enzyme for full effect and enzyme alone for no effect
BoNT F protease: BoNT F light chain protease inhibition; inhibition, % at 10 µM; Multiplex microsphere protease cleavage assay, flow cytometry; AID 588497; hit rate 0.22% among 360,000; in the data active means inhibition above about 35%, passing the limit was not always enough; inconclusive means no clear call, values can overlap the other calls; further: plate controls were buffer without enzyme for full effect and enzyme alone for no effect
Bead autofluor: flagged as autofluorescent in microsphere protease counterscreen; compound autofluorescence counterscreen, microsphere flow cytometry; stronger effect = higher value; fluorescence intensity (no concentration beside the values); hit rate 3.1% among 360,000; AID 624483; in the data active means fluorescence intensity above about 16000; inconclusive means no clear call, values can overlap the other calls
SSB-PriA inh: blocks PriA binding to SSB C-terminal tail | AlphaScreen SSBct-PriA binding, biotinylated peptide | inhibition, % at 33 µM | hit rate 0.6% among 430,000; in the data active means inhibition mostly above about 37%, no sharp cut-off; inactive means mostly below about 20%;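 further: plate controls were negative control peptide for no effect and reference peptide for full effect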
An asterisk follows results filed as active. Unless noted, no stated cut-off is given here; in the data, active means inhibition above about 30%; inconclusive means no clear call, values can overlap the other calls; inactive means below that.

How did FC(F)(F)c1cnc(C(c2ccccn2)c2ncn[nH]2)c(Cl)c1 (centres undefined) do in these assays?
MazEF act: 10.2; BoNT A protease: 0.2; Anthrax LF inh2: -1.8; BoNT F protease: 6.1; Bead autofluor: 4727; SSB-PriA inh: 77.2*

Results for O=C(NCc1ccc(Cl)cc1)N1CCC(c2nnc(C3CC3)o2)CC1 ?
SSB-PriA inh: 3.0

Results for O=C(CCCN1C(=O)c2cccc3cccc(c23)C1=O)NCc1cccnc1 ?
MazEF act: 4.8; BoNT A protease: 0.1; Anthrax LF inh2: -2.7; BoNT F protease: 0.7; Bead autofluor: 3841; SSB-PriA inh: -5.6

How did N#CC(c1ccccc1)c1ccc2c(C(F)(F)F)cc(C(F)(F)F)nc2n1 (centres undefined) do in these assays?
MazEF act: -1.5; BoNT A protease: -0.5; Anthrax LF inh2: -3.3; BoNT F protease: -0.8; Bead autofluor: 3549; SSB-PriA inh: 77.3*

Results for COc1cc(C(C(=O)NC2CCCCC2)N(Cc2cccs2)C(=O)Cc2c[nH]c3ccccc23)cc(OC)c1OC (centres undefined) ?
MazEF act: -3.5; BoNT A protease: -2.7; Anthrax LF inh2: -2.5; BoNT F protease: -4.4; Bead autofluor: 23578*; SSB-PriA inh: 1.9

What do the screens show for `Cc1ccc2c(CC(=O)Nc3cc(C)on3)cc(=O)oc2c1`?
SSB-PriA inh: -12.0

What do the screens show for `O=C(CSc1n[nH]c(-c2ccco2)n1)N1c2ccccc2Sc2ccccc21`?
MazEF act: 5.0; BoNT A protease: 1.6; Anthrax LF inh2: -2.9; BoNT F protease: 2.3; Bead autofluor: 22111*; SSB-PriA inh: 8.6

What do the screens show for `COC(=O)CC1COc2ccccc2N1C(=O)c1ccc(Cl)cc1` (centres undefined)?
MazEF act: 6.0; BoNT A protease: -1.9; Anthrax LF inh2: -7.4; BoNT F protease: -1.2; Bead autofluor: 23189*; SSB-PriA inh: -3.6

What do the screens show for `CCN(CC)S(=O)(=O)c1ccc(C(=O)NCCC(O)c2cccc3ccccc23)cc1` (centres undefined)?
SSB-PriA inh: 4.0

Results for Cc1ccc(C(=O)OCC(=O)N(C)c2ccccc2)c(C)c1 ?
MazEF act: -1.5; BoNT A protease: -0.8; Anthrax LF inh2: 7.4; BoNT F protease: 6.7; Bead autofluor: 3693; SSB-PriA inh: -12.8

How did COc1cc2c(C(=O)N3CCN(c4cccc(Cl)c4)CC3)cn(CC(C)C)c(=O)c2cc1OC do in these assays?
MazEF act: 0.1; BoNT A protease: 3.0; Anthrax LF inh2: 7.3; BoNT F protease: 38.0*; Bead autofluor: 4262; SSB-PriA inh: 9.6

Results for Cc1cc(C)c(OCCNCc2ccccc2)c(C)c1 ?
MazEF act: 0.7; BoNT A protease: -3.1; Anthrax LF inh2: 1.7; BoNT F protease: 0.1; Bead autofluor: 4377; SSB-PriA inh: -2.8

What do the screens show for `CCOC(=O)c1c(C)[nH]c(N=Nc2ccc(C)cc2C)c1C`?
MazEF act: 2.5; BoNT A protease: -0.4; Anthrax LF inh2: -2.2; BoNT F protease: -4.3; Bead autofluor: 3313; SSB-PriA inh: -5.0

Results for O=C(O)c1cccc(N2C(=O)CSC2c2c(F)cccc2Cl)c1 (centres undefined) ?
MazEF act: 9.6; BoNT A protease: -0.8; Anthrax LF inh2: 0.4; BoNT F protease: 4.6; Bead autofluor: 6479; SSB-PriA inh: -8.8

How did O=C(CCCN1C(=O)c2ccccc2C1=O)NCc1cccnc1 do in these assays?
MazEF act: 3.0; BoNT A protease: -0.8; Anthrax LF inh2: -4.2; BoNT F protease: -2.6; Bead autofluor: 22861*; SSB-PriA inh: -7.4

Results for CCOC(=O)CSc1nc2sc3c(c2c(=O)n1C1CCCCC1)CCN(C)C3 ?
MazEF act: 3.9; BoNT A protease: 74.2*; Anthrax LF inh2: 48.6*; BoNT F protease: 15.4; Bead autofluor: 4970; SSB-PriA inh: 2.7

What do the screens show for `CC(C)(C)NC(=O)CSc1nsc(SCC(=O)NC(C)(C)C)c1C#N`?
MazEF act: 7.5; BoNT A protease: -2.1; Anthrax LF inh2: -3.0; BoNT F protease: 0.3; Bead autofluor: 17119*; SSB-PriA inh: -0.7

Results for COCC(=O)NCCNc1cc(-n2cccc2)nc(C)n1 ?
SSB-PriA inh: -15.0

What do the screens show for `Cc1cc(NC(=O)c2c([N+](=O)[O-])cnn2C)no1`?
MazEF act: 38.5; BoNT A protease: -1.3; Anthrax LF inh2: -0.2; BoNT F protease: -0.5; Bead autofluor: 20559*; SSB-PriA inh: 1.9

Results for Cc1cccn2cc(-c3ccc(S(=O)(=O)N4CCOCC4)cc3)nc12 ?
MazEF act: -0.8; BoNT A protease: 0.1; Anthrax LF inh2: 0.6; BoNT F protease: -0.9; Bead autofluor: 23299*; SSB-PriA inh: -7.2

High-throughput results: PubChem BioAssay, several laboratories
